{
  "source": "the supplement of paper PMC3334620",
  "note": "In all, about 33,000 sequences were measured (“E-score (-0.5 to 0.5)”: median about -0.041, highest 2% from about 0.37 on). This excerpt belongs to a sample that is enriched for the highest values.",
  "data": [
    {"biological_target": "T1, Ecm22 (UniProt Q05958)", "T1 sequence": "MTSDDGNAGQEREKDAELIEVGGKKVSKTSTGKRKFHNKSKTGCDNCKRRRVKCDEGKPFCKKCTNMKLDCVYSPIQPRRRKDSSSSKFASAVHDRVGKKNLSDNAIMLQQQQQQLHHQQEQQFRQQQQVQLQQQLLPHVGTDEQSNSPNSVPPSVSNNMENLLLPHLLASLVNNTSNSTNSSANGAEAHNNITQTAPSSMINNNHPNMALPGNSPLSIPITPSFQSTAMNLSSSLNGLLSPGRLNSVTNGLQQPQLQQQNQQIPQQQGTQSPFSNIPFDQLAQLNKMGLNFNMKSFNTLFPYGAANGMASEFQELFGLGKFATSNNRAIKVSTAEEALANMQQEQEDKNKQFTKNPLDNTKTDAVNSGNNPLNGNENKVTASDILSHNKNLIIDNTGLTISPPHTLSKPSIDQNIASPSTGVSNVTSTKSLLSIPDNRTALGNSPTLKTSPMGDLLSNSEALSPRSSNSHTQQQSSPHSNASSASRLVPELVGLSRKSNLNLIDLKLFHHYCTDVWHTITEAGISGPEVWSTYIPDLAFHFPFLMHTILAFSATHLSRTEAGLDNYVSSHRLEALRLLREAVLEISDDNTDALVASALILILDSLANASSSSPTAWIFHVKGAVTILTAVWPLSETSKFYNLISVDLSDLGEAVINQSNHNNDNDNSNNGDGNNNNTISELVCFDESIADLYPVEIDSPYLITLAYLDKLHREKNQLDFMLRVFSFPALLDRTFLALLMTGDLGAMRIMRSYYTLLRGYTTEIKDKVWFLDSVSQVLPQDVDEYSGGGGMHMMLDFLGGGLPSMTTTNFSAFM", "assay": "PBM E-score (8-mer binding enrichment) (E-score (-0.5 to 0.5)); higher = stronger / more preferred TF binding", "settings": "protein concentration: 200 nM; construct: GST-full length", "description": "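Universal 'all 10-mer' protein binding microarrays (Agilent AMADID 015681) probed with GST-tagged S. cerevisiae TFs (full-length or DBD) made by in vitro transcription/translation (PURExpress), about 100-200 nM. Bound TF was detected with fluorescent anti-GST. Each ungapped 8-mer (which stands for itself and its reverse complement) is scored by the PBM enrichment score (E-score), a modified Wilcoxon-Mann-Whitney statistic from -0.5 to +0.5, computed with the Universal PBM Analysis Suite. Scale: above 0.35 generally sequence-specific binding.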", "values": [
      {"sequence": "CGTACCAG", "PBM E-score": 0.397},
      {"sequence": "CCAGGGCA", "PBM E-score": -0.108},
      {"sequence": "ATAGACAT", "PBM E-score": -0.0449},
      {"sequence": "CGTTTCGA", "PBM E-score": 0.202},
      {"sequence": "CACGAGAG", "PBM E-score": 0.0712},
      {"sequence": "ATTATACA", "PBM E-score": 0.0593},
      {"sequence": "AACGAAAG", "PBM E-score": 0.399},
      {"sequence": "ACACGATA", "PBM E-score": 0.152},
      {"sequence": "AGTTTGCC", "PBM E-score": -0.117},
      {"sequence": "CGTTACAA", "PBM E-score": 0.0964},
      {"sequence": "ACATTCGG", "PBM E-score": 0.0251},
      {"sequence": "CTTTCGGA", "PBM E-score": 0.0148},
      {"sequence": "AATCTCGG", "PBM E-score": 0.129},
      {"sequence": "ATGATACC", "PBM E-score": 0.146},
      {"sequence": "AAACGATT", "PBM E-score": 0.42},
      {"sequence": "GCAAATGA", "PBM E-score": 0.0372},
      {"sequence": "AGCAATAG", "PBM E-score": -0.0955},
      {"sequence": "TAATCGGA", "PBM E-score": 0.16},
      {"sequence": "AAGCTTGT", "PBM E-score": 0.0175},
      {"sequence": "GCGTTCCC", "PBM E-score": 0.104},
      {"sequence": "CATTGTCG", "PBM E-score": 0.0896},
      {"sequence": "ACCGTAAG", "PBM E-score": 0.212},
      {"sequence": "ACACGAAG", "PBM E-score": 0.249},
      {"sequence": "CCGCAACC", "PBM E-score": -0.176},
      {"sequence": "AAACGTAT", "PBM E-score": 0.319},
      {"sequence": "ATTTACGA", "PBM E-score": 0.453},
      {"sequence": "AGACGGCC", "PBM E-score": -0.223},
      {"sequence": "AATGTCCG", "PBM E-score": 0.127},
      {"sequence": "GGCGGCGA", "PBM E-score": -0.157},
      {"sequence": "CCTTTACG", "PBM E-score": 0.329},
      {"sequence": "ACCATTTG", "PBM E-score": -0.0622},
      {"sequence": "GCGAGTAC", "PBM E-score": 0.324},
      {"sequence": "TAACCGTA", "PBM E-score": 0.375},
      {"sequence": "ACGTATAT", "PBM E-score": 0.371},
      {"sequence": "ATTACTTC", "PBM E-score": -0.0783},
      {"sequence": "ACCCATTC", "PBM E-score": -0.0208},
      {"sequence": "GCCCGTAC", "PBM E-score": 0.396},
      {"sequence": "CTGAACCC", "PBM E-score": 0.0346},
      {"sequence": "GCCGGTAC", "PBM E-score": 0.129},
      {"sequence": "ATCCTGCC", "PBM E-score": -0.0749},
      {"sequence": "CCTAAACA", "PBM E-score": -0.149},
      {"sequence": "ACGACGTA", "PBM E-score": 0.414},
      {"sequence": "GGTTACTA", "PBM E-score": -0.123},
      {"sequence": "AACTGTTC", "PBM E-score": -0.177},
      {"sequence": "CCCTTCCC", "PBM E-score": -0.234},
      {"sequence": "CCGAGGTC", "PBM E-score": 0.11},
      {"sequence": "CAGGAACC", "PBM E-score": -0.171},
      {"sequence": "CGGGAACA", "PBM E-score": 0.165},
      {"sequence": "GACGAGTC", "PBM E-score": 0.115},
      {"sequence": "ACGAGCCC", "PBM E-score": 0.365},
      {"sequence": "AGGACGGG", "PBM E-score": -0.147},
      {"sequence": "GACGAAAC", "PBM E-score": 0.287},
      {"sequence": "GAAATCTC", "PBM E-score": 0.129},
      {"sequence": "GCGAGCGA", "PBM E-score": 0.31},
      {"sequence": "ACTCGTAG", "PBM E-score": 0.34},
      {"sequence": "CCTACGAG", "PBM E-score": 0.339},
      {"sequence": "GTCTCGTA", "PBM E-score": 0.461},
      {"sequence": "GGTTAAAC", "PBM E-score": 0.116},
      {"sequence": "AGGAACGC", "PBM E-score": 0.208},
      {"sequence": "ACGGAACT", "PBM E-score": 0.157},
      {"sequence": "CGTTCAAG", "PBM E-score": 0.335},
      {"sequence": "AGTAGGCC", "PBM E-score": 0.00266},
      {"sequence": "GTACGAAA", "PBM E-score": 0.467},
      {"sequence": "CGTACTAC", "PBM E-score": 0.382},
      {"sequence": "GCGTACGC", "PBM E-score": 0.178},
      {"sequence": "ATCGTTCA", "PBM E-score": 0.402},
      {"sequence": "GCCTCGAA", "PBM E-score": 0.0731},
      {"sequence": "GTCGGTCA", "PBM E-score": 0.258},
      {"sequence": "ACGGCGAG", "PBM E-score": 0.214},
      {"sequence": "CCAACGAG", "PBM E-score": 0.093},
      {"sequence": "CAGAGTCA", "PBM E-score": -0.226},
      {"sequence": "CTCGTTAA", "PBM E-score": 0.437},
      {"sequence": "CGTAGCGC", "PBM E-score": 0.273},
      {"sequence": "CCGGAGGA", "PBM E-score": -0.171},
      {"sequence": "AAGTCGTC", "PBM E-score": 0.139},
      {"sequence": "ACGGTTGA", "PBM E-score": 0.0702},
      {"sequence": "CAAACGAC", "PBM E-score": 0.442},
      {"sequence": "TAGTACCA", "PBM E-score": -0.124},
      {"sequence": "ACAAGCCG", "PBM E-score": -0.0164},
      {"sequence": "ACCAGCTA", "PBM E-score": -0.0229},
      {"sequence": "CGTACGCC", "PBM E-score": 0.3},
      {"sequence": "TCGATCAA", "PBM E-score": 0.0228},
      {"sequence": "TGGCGTAA", "PBM E-score": 0.0429},
      {"sequence": "CGGCCATC", "PBM E-score": -0.22},
      {"sequence": "AATTGCTA", "PBM E-score": -0.0544},
      {"sequence": "CCATCTCG", "PBM E-score": 0.105},
      {"sequence": "ACGAGAAT", "PBM E-score": 0.385}
    ]}
  ]
}
